Compound activity deposited in PubChem BioAssay by National Center for Advancing Translational Sciences (NCATS).
IP6K1 inh = IP6K1 kinase inhibition | activity change, % (series mostly up to about 58 µM) | 140,000 tested, 0.81% active | IP6K1 kinase, ADP-Glo luminescence, 2 h; hits give low values | Q92551; in the data active = activity change below about -25%; also: % is scaled to controls: 0 for no effect and ±100 for the full control effect
Target sequence (Q92551 whole entry, looked up): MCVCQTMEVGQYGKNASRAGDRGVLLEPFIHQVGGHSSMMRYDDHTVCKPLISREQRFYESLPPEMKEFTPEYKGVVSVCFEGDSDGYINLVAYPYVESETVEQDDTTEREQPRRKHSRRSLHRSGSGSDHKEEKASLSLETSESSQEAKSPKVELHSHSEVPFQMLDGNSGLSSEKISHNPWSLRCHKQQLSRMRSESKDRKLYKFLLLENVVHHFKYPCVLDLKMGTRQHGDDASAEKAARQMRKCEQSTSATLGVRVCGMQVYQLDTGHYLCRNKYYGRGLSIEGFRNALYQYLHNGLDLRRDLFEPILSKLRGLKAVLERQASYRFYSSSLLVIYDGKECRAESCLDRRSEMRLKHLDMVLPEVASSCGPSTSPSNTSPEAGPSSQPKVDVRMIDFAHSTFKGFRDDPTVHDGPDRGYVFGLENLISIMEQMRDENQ
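ADP-Glo luminescence measures ADP made by human IP6K1 during a 2 h RT reaction with ATP/IP6 (mix at 1.3 mM/130 uM); top library doses 57.5 and 19.1 uM final.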
KDM5B inh = inhibitors of human KDM5B histone demethylase | Q9UGL1 | KDM5B demethylase, FDH-coupled NADH fluorescence (FDH is formaldehyde dehydrogenase) | Potency, µM (series often up to 57.7 µM), usual class: inhibitors | 220,000 tested, 2.6% active | AID 1347165; active = well fitted inhibition curve with a large enough effect; inconclusive = small, poorly fitted or top-dose-only effect; inactive = no such curve, though single readings can be large or run the other way; also: potency is read from the fitted curve at half-maximal effect; 0% is about no effect; nearly all actives have a fitted effect of over 70% in size
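KDM5BΔAP (200 nM final) in 50 mM HEPES pH 7.5, 0.01% Tween-20 was preincubated 10 min at RT with compound over a concentration range. Substrate mix (H3K4me3 12.5 µM, α-KG 25 µM, Fe²⁺, ascorbate, NAD⁺, FDH) was added, and NADH fluorescence change over 30 min gave dose-response curves.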
Active calls of the source: *; i = inactive; ? = inconclusive; · = not tested or not shown. Sampled rows, rich in hits. Any-hit rate of the full collection: about 2.8%.

SMILES | IP6K1 inh | KDM5B inh
O=Cc1cccc(-c2ccc(C(=O)O)cn2)c1 | -16 | i
CC(=O)NC1(C)CCN(Cc2cccc(-c3ccc4c(ccn4C)c3)c2)C1 (centres undefined) | -12 | ?
CCN(CC)CCNC(=O)C1(O)c2cc(Br)ccc2NC(=O)N1c1ccc(Cl)cc1 (centres undefined) | · | i
Cc1cccc(OCC(=O)NCc2nnc3ccc(-c4ccc(F)cc4)nn23)c1 | -1 | 35µM*
COCCN1Cc2ccc(Nc3cccnc3)nc2C(C)(C(=O)Nc2cccc(OC)c2)C1 (centres undefined) | 5 | ?
COc1cccc(-c2cc3c(=O)n(CCNC(=O)c4ccccc4)ccn3n2)c1 | -3 | i
CCc1cccc2c1NC(=O)C2(O)CC(=O)c1ccc(Cl)cc1 (centres undefined) | · | i
COC(=O)c1cnn(-c2ccc(C(=O)Nc3ccc(Br)cc3F)cc2)c1N | · | i
O=C(NCc1ccc(F)cc1Cl)c1noc(-c2ccc3c(c2)OCO3)n1 | -7 | 32µM*
COc1ccccc1-c1noc(-c2nc(-c3ccc4c(c3)OCO4)no2)n1 | 0 | i
Cc1cc2cc(-c3c(C)noc3C)nc(N(C)CCN(C)C)c2o1 | -10 | i
COc1ccc(-c2cccc(C(=O)N3CCC(NC(=O)Nc4ccc(Cl)cc4)CC3)c2)nn1 | 8 | ·
O=C(O)COc1ccc(-c2nccc3c2C(=O)N(Cc2cccc(C(F)(F)F)c2)CC(CNC(=O)c2cccc(Cl)c2)O3)cc1 (centres undefined) | -11 | ·
CNS(=O)(=O)CCNc1nc(-c2ccccn2)nc2c1c(C)nn2C | -2 | 22µM*
O=C(NCc1c[nH]c2ncccc12)c1ccncc1 | 23 | i
O=C(NCc1cccc(F)c1)c1cc(-c2cccc(C(F)(F)F)c2)c2nncn2n1 | -3 | ·
COc1ccccc1-c1nc2nccc(-c3cc4ccccc4o3)n2n1 | 7 | 25µM*
COc1ccc(CC(=O)Nc2ccc3n(c2=O)C[C@H]2C[C@@H]3CN(C(=O)c3ccc(-c4ccccc4)cc3)C2)cc1 | -8 | 25µM*
CCc1noc(-c2ccn3c(CNC(=O)COc4cccc(C)c4)nnc3c2)n1 | 9 | ?
Fc1ccc(CN2CCNc3cnc(OCc4cccnc4)cc3C2)cc1F | -10 | ?
O=C(NCCc1ccccc1F)c1nc2sccn2c1-c1ccccc1 | 1 | ·
Cc1cc(-c2cc3c(n(Cc4cccnc4)c2=O)CCN(C(=O)CCc2ccccc2)C3)ccc1F | 8 | 25µM*
COCCN1CC2(CCC1=O)CCN(C(=O)C(C)SC)CC2 (centres undefined) | 0 | i
Cc1oc2cc(OCC(=O)Nc3ccc(O)cc3)ccc2c(=O)c1-c1ccccc1 | · | i
Cc1cccc2c1O[C@H]1[C@H](CO)CN([S+](=O)([O-])Cc3ccccc3)[C@@H]21 | 21 | ·
SMILES | IP6K1 inh | KDM5B inh
CCCNc1nc2ccccc2nc1C(=O)Nc1cccc(OC)c1 | · | i
O=C(C1=Cc2cc(Cl)ccc2OC1)N1CCN(S(=O)(=O)c2ccc(F)cc2)CC1 | · | i
CC1(C)CC(C)(c2ccc(O)cc2)c2ccccc2O1 (centres undefined) | · | i
COc1ccc(-n2nnnc2SCC(=O)NC(C)c2ccc(-c3ccccc3)cc2)cc1 (centres undefined) | · | i
Cc1noc(C)c1-c1cc2c(cc(C)n2CCN(C)C)c(Nc2ccn(C)n2)n1 | -3 | i
Cc1ccc(S(=O)(=O)N(C)Cc2ccccc2)cc1C(=O)N1CCCCC1 | · | i
COCCN1CCCCCC(O)c2cc(C(=O)N(C)Cc3cccnc3)ccc21 (centres undefined) | -9 | i
O=c1ncn(CC2CC2)c2ccc(-c3ccc(F)cc3)nc12 | 9 | 35µM*
N#Cc1ccccc1-c1ccc(-c2cn(Cc3nnc4ccccn34)nn2)o1 | -6 | 28µM*
Cc1nn(-c2ccc(C(C)(C)C)cc2)c(C)c1[C@@H]1C=C[C@@H](NC(=O)c2ccc(N(C)C)cc2)C1 | 7 | ?
CCOC(=O)[C@H]1[C@@H](O)C(=O)N(Cc2ccccc2)C12CCN(C(=O)CC(C)(C)C)CC2 | 2 | ·
O=C(NCC1CCCCC1)C1(CCO)CCN(c2ncccn2)C1 (centres undefined) | -10 | 32µM*
Cc1ccc(C(=O)N2CCN(c3nnc4cccc(C)n34)CC2)cc1F | 48 | 28µM*
Cc1noc(-c2ccc3c(c2)OCO3)c1C(=O)NCCc1cccc(Cl)c1 | 15 | 28µM*
CC1(COc2ccccc2)COc2ccc(C(=O)NCc3cnccn3)cc2N1 (centres undefined) | 14 | i
Cc1nn(-c2ccccc2)c2c1C(C(C)C)N(C1CCCN(C(=O)Nc3ccc(Cl)cc3)C1)C2=O (centres undefined) | -3 | ·
OCC1CN(C2CCC2)CC12CCN(Cc1ccsc1)CC2 (centres undefined) | 7 | ?
COc1ccccc1N1CCN(c2ncc3c(n2)CCN(Cc2ccccc2C)C3)CC1 | 7 | i
O=[S+]([O-])(Nc1ccccc1)c1ccc2c(c1)OCCN(Cc1cccnc1)C2 | -8 | i
COc1ccc(C(=O)N2C[C@H](C(N)=O)[C@H]3c4ccccc4N(C)C(=O)[C@]32C)cc1OC | -6 | ·
Cc1ccc2c(n1)sc1c(=O)n(-c3cccc(C(=O)OCC(C)C)c3)nnc12 | · | i
CN(C)CCNC(=O)c1n[nH]c2c1CN(C(=O)c1cccc(OC(F)(F)F)c1)CC2 | 1 | ·
O=C(NCC1CC1)c1cc(-c2cccc(C(F)(F)F)c2)c2cccn2n1 | -8 | ·
CCCC1CN(Cc2ccccc2)[S+](=O)([O-])c2cccnc2O1 (centres undefined) | 4 | ·
CN(C)CC#CC(O)(c1ccccc1)C1(C)CCCC1 (centres undefined) | · | i
SMILES | IP6K1 inh | KDM5B inh
CC(C)(C)CN1CCC2(CC1)COc1ccccc1[S+](=O)([O-])N2 | 10 | ?
CCCCn1nc(C(=O)NCC(=O)Nc2ccc(Br)cc2C)c2ccccc2c1=O | · | i
Cc1nc2c(OCC(=O)c3ccccc3)cccn2c(=O)c1-c1cc(C)n(-c2ccc(Cl)cc2)n1 | -2 | 16µM*
O=C(NCC1(O)CCCNCC1)c1ccc(-n2cnnc2)cc1 (centres undefined) | -2 | i
Cc1ccnn1CCC(=O)Nc1nn(C)c2cccc(N3CCOCC3)c12 | 13 | 28µM*
O=C(Nc1ccccc1Cl)c1nc2cccnc2n(Cc2ccccc2)c1=O | -1 | ·
Cc1ccc2c(n1)OC(COc1ccccc1)CN(Cc1cccs1)C2=O (centres undefined) | 12 | ·
COc1nc(-c2ccc(OC)c3ncccc23)ncc1F | -14 | 32µM*
O=C(NCc1cccc(Cl)c1)C1CCCN(Cc2cccc(-c3ccsc3)c2)C1 (centres undefined) | -6 | ·
CC(=O)NC1(C)CCN(Cc2cccc(-c3ccc(N4CCOCC4)cc3)c2)C1 (centres undefined) | 0 | 32µM*
CN1CCOc2c(C(=O)NCC[S+](C)(=O)[O-])cc(-c3ccccc3)cc21 | -16 | 32µM*
COc1ccc(CCc2nc3nccc(-c4ccc(OC)cc4)n3n2)cc1 | -11 | 25µM*
CN1CCc2[nH]cnc2C12CCN(C(=O)c1cc(=O)[nH]c3ccccc13)CC2 | 5 | 20µM*
CCCC1Cc2c(sc3nc(SCC(=O)c4ccc(F)cc4)nc(N)c23)CO1 (centres undefined) | · | i
CN(C)Cc1ccc(-c2cc3c(ccn3Cc3cccnc3)c(C3=CCOCC3)n2)cc1 | 31 | 35µM*
